Most compounds without a hit are left out; they make up all but 19% or so of the library.
DT40 TDP1 no CPT – qHTS for Inhibitors of human tyrosyl-DNA phosphodiesterase 1 (TDP1): qHTS in cells in absence of CPT; DT40 Tdp1-/- hTDP1 cells, no CPT, ATP luminescence, 48 h; Potency, µM (titrated, usually from 46.2 µM), for inactives: at the highest dose activity change, negative = growth inhibition, hits mostly inhibitors; 15% of 420,000 active; further: nearly all actives have a fitted effect of over 55% in size
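Growth of hTDP1-complemented DT40 Tdp1-knockout cells is measured by ATP luminescence after at least 48 hr compound exposure at 37 °C, with DMSO substituting for the 20 nM CPT used in the parallel screen.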
DT40 TDP1 CPT – DT40-hTDP1 cell growth loss with CPT | chicken DT40 Tdp1-/-;hTDP1 cells + 20 nM CPT, ATP luminescence, 48 h | Potency, µM (series often up to 46.2 µM), inactives show at the highest dose activity change, negative = growth inhibition, hits mostly inhibitors | 12% of 420,000 active | AID 686979; further: nearly all actives have a fitted effect of over 55% in size
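Chicken DT40 Tdp1-/- cells complemented with human TDP1, 400 cells/well, exposed to compounds plus 20 nM camptothecin for at least 48 h at 37 C; viability read as ATP content by CellTiter-Glo luminescence.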
HT1080 IDH1KD tx – kills HT-1080 cells with IDH1 knockdown; HT-1080 IDH1 knockdown viability, ATP luminescence, 48 h; Potency, µM (titrated, usually from 46.1 µM), for inactives: top-dose activity, negative = toxicity, hits mostly cytotoxic; 2% of 360,000 active; AID 686971;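 further: 0% = DMSO wells and -100% = cell-free medium wells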
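Using the IDH1-knockdown HT-1080 line run in the same batch and compound series as the NT line, viability after 48 h at 37 °C was determined by CellTiter-Glo luminescence and expressed as % activity.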
KB-V1 MDR tox – kills drug-selected multidrug resistant KB-V1 cells; KB-V1 MDR cells viability, CellTiter-Glo, 72 h; Potency, µM (titrated, usually from 46.1 µM), usual class: cytotoxic; 3.4% of 400,000 active; AID 1347076; further: nearly all actives have a fitted effect of over 60% in size
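Cells of the MDR subline KB-V1 are plated, dosed with compound at multiple concentrations, and incubated 72 h at 37 degrees C; CellTiter-Glo is then added and luminescence read after 10 min.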
HT1080-NT tox – kills 2HG-producing HT-1080-NT fibrosarcoma cells; HT-1080-NT fibrosarcoma viability, CellTiter-Glo ATP luminescence, 48 h; Potency, µM (top dose mostly 46.1 µM), inactives show at the top dose activity, negative = less viability, hits mostly cytotoxic; 1.6% of 360,000 active;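 further: NT is the 2HG producing partner of a matched IDH1 knockdown line; 0% = DMSO-treated cells and -100% = media-only wells without cells; nearly all actives have a fitted effect of over 55% in size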
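Compounds were tested in concentration-response format on HT-1080-NT cells for 48 hours at 37 degrees C. Cell viability came from CellTiter-Glo luminescence; curves were classified by r2, response magnitude and activity.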
KB-3-1 tox – kills parental KB-3-1 adenocarcinoma cells | KB-3-1 viability, CellTiter-Glo ATP luminescence, 72 h | Potency, µM (doses to about 46.1 µM), hits mostly cytotoxic | 1.4% of 400,000 active; further: nearly all actives have a fitted effect of over 60% in size
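Viability of parental KB-3-1 cells, measured by CellTiter-Glo luminescence, followed a 72 h incubation at 37 °C with pinned compounds in phenol-red-free DMEM containing 10% FBS.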
The depositor's hits bear a star; i = inactive; ? = inconclusive; / = no result shown; ! = a repeat was not active; [ ] = dose if it differs, or a comment. The call rests on the fitted dose curve; in most records, active means well fitted curve in the direction sought with a large enough effect; inconclusive means small, poorly fitted or top-dose-only effect, or another doubt; inactive means no such curve, though single readings can be large; an effect the other way counts as inactive or inconclusive. Unless noted, on the % scale 0 is the no-effect control and ±100 the full control effect; potency means the concentration at half of the fitted maximal effect.

SMILES	DT40 TDP1 no CPT	DT40 TDP1 CPT	HT1080 IDH1KD tx	KB-V1 MDR tox	HT1080-NT tox	KB-3-1 tox
Cc1nn(-c2ccccc2)c(-n2cccc2)c1C(=O)NCCCN1CCN(c2ccccc2F)CC1	18.4µM*	16.4µM*	/	i	/	i
O=C(C[n+]1cccc(Cl)c1)c1ccc(O)c(O)c1	-24.1%	5.8%	/	i	/	?
CC1CCN(c2ccc(C(=O)N3CCOCC3)cc2[N+](=O)[O-])CC1	?	-28.7%	9.2%	i	6.9%	i
CCc1c(-c2ccccc2OC)ncn1Cc1cccc(-c2ccccc2)c1	0.517µM*	0.651µM*	8.2µM*	?	14.6µM*	13µM*
COc1cccc(NC(=O)N(C)C[C@@H]2OCc3cn(nn3)CCCC(=O)N([C@H](C)CO)C[C@H]2C)c1	17.5%	6.2%	2.7%	i	8.2%	i
O=C(CSc1ncnc2scc(-c3ccccc3)c12)N1CCN(Cc2ccc3c(c2)OCO3)CC1	13µM*	?	-28.8%	?	-11.6%	i
O=C(NCC1CCCO1)C1CCCN1C(=O)Nc1ccc(Cl)cc1 (configuration not stated)	-3.5%	21.1%	0.4%	i	2.3%	i
c1ccc2c(c1)oc1c(N3CCN(Cc4ccc5c(c4)OCO5)CC3)ncnc12	23.1µM*	23.1µM*	-16.7%	?	-25.5%	?
O=S1(=O)c2c(Oc3cccc4ccccc34)cccc2OC(COCc2ccccc2)CN1C1CCCC1 (configuration not stated)	6.51µM*	6.51µM*	2.4%	i	0.6%	i
CS(=O)(=O)c1ccc(Nc2nc(C(N)c3ccccc3)cs2)cc1 (configuration not stated)	?	?	-1.4%	i	2.0%	i
O=C(Nc1cccc(-c2ccc(F)cc2)c1)C1CCCN(Cc2cccnc2)C1 (configuration not stated)	?	?	18.4µM*	?	?	i
COc1ccc(C(CC(=O)Nc2ccccn2)N2Cc3ccccc3C2=O)cc1OC (configuration not stated)	-29.5%	-7.0%	8.9%	i	1.6%	i
O=C(O)C1=CCC=CC1C(=O)O (configuration not stated)	-0.3%	-8.0%	-3.0%	i	-1.9%	i
CCc1nnc(NC(=O)c2cccc(C(=O)Nc3nnc(CC)s3)n2)s1	0.0206µM*	0.146µM*	-12.9%	?	-0.9%	?
Cc1ccc(-c2nc(CS(=O)(=O)CC(=O)Nc3ccc(Br)cc3F)c(C)o2)cc1	?	?	/	i	/	i
CCOC(=O)C1=C(CSc2nc3ccccc3s2)NC(=O)NC1c1cccc([N+](=O)[O-])c1 (configuration not stated)	?	18.4µM*	?	i	?	i
CCOC(=O)N1CCN(C(=O)c2cn(CC)c3ccc(S(=O)(=O)N4CCOCC4)cc3c2=O)CC1	3.7%	-11.8%	-6.7%	i	-8.8%	?
COc1cccc(-c2nc3nc(C)cc(C)n3c2Nc2c(C)cccc2C)c1	?	?	-3.1%	?	-9.7%	?
COc1ccc(/C=C(/NC(=O)c2ccco2)C(=O)N2CCOCC2)cc1	22.3%	6.1%	1.9%	i	3.9%	i
Cc1cc(N/N=C/c2cccc([N+](=O)[O-])c2)nc(-n2nc(C)cc2C)n1	3.66µM*	4.11µM*	14.8%	?	0.0%	?
CCOC(=O)c1c(C)[nH]c(C(=O)COC(=O)c2ccc(O)cc2)c1C	?	-21.2%	-3.4%	?	-17.8%	i
[O-]/C(=C(\C(=S)Nc1ccc(SC(F)F)cc1)[n+]1ccccc1)c1cc(Cl)ccc1Cl	16.4µM*	16.4µM*	-19.5%	?	-5.2%	?
COc1cccc(CN2CC(O)=C(c3nc(-c4ccc(Cl)cc4)cs3)C2=N)c1	9.2µM*	-17.8%	13.7%	i	6.4%	i
Cc1ccc(-c2cc(C(=O)Nc3ccc(S(=O)(=O)N4CC(C)OC(C)C4)cc3)[nH]n2)c(O)c1 (configuration not stated)	?	16.4µM*	-11.7%	i	?	i
CCC(CC)N1CCN(Cc2nc3ccc([N+](=O)[O-])cc3c(=O)n2-c2ccccc2F)CC1	?	4.6%	1.1%	i	-12.1%	i
SMILES	DT40 TDP1 no CPT	DT40 TDP1 CPT	HT1080 IDH1KD tx	KB-V1 MDR tox	HT1080-NT tox	KB-3-1 tox
O=c1cc(CN2CCN(C/C=C/c3ccccc3)CC2)c2cc(O)c(-c3ccccc3)cc2o1	18.4µM*	18.4µM*	15.6%	i	6.4%	?
CC1=CC(C)(C)Nc2ccc(OC(=O)c3cccnc3)cc21	4.61µM*	2.91µM*	?	?	?	?
CCn1ccnc1CN(C)Cc1cn(-c2cccc(C)c2)nc1-c1cccc(F)c1	?	16.4µM*	-28.5%	?	-16.2%	?
O=C(Nc1ccccc1)c1ccc(=O)n(Cc2cccc(Cl)c2)c1	-10.6%	6.7%	-6.4%	?	-11.6%	i
CCOc1ccccc1N=NC1C(=O)N(C(N)=S)N=C1C (configuration not stated)	3.66µM*	16.4µM*	9.4%	i	9.3%	i
CCOc1ccc(-c2nonc2NC(=O)c2oc3ccc(F)cc3c2C)cc1	0.82µM*	0.92µM*	/	i	/	?
O=C(COC(=O)CCS(=O)(=O)c1ccccc1)NNC(=O)c1ccc([N+](=O)[O-])cc1	1.7%	-17.9%	-0.8%	i	0.6%	i
CCOC(=O)c1ccc2nc(C)c(CC)c(Cl)c2c1	-29.2%	0.2%	-14.2%	?	-15.6%	i
CCCn1c(NC(=S)Nc2ccccc2)nc2ccccc21	?	?	-5.7%	16.4µM*	-5.1%	?
CC1=C(/C=C/C(C)=C\C=C\C(C)=C\C(=O)O)C(C)(C)CCC1	25.9µM*!	-13.5%[4.12 µM]	/	/	/	/
COc1ccc(CCN2C(=O)C3C4CCC(C4=C(C)C)C3C2=O)cc1OC (configuration not stated)	8.2µM*	?	-2.9%	?	1.3%	i
CCCc1c(C(=O)N/N=C/c2ccoc2)nnn1-c1nonc1N	-7.0%	1.4%	8.4%	i	5.9%	i
Cc1cc(C)c2nc(NC(=O)C3CSC4(C)CCC(=O)N34)sc2c1 (configuration not stated)	3.66µM*	-44.9%	-9.9%	i	-9.4%	i
O=S(=O)(c1ccccc1)N1CCC2(CCCN(c3ccccc3)C2)CC1	?	6.4%	/	/	/	/
C=CCN1C(c2ccccc2)=CS/C1=C(/C#N)c1nnc(N2CCOCC2)n1-c1ccccc1	14.6µM*	18.4µM*	-2.9%	i	0.9%	i
O=C(CSc1nc(Nc2ccccc2)c2ccccc2n1)c1ccc(Cl)cc1	18.4µM*	13µM*	/	i	/	i
